The campaign covered roughly 5,500 compounds. About 2,000 (36%) were called active. Inconclusive results (about 18%) are left out. Cut-off read from the data, not from the text of the source: active = normalized growth mostly below about 0.91 (no sharp cut-off); inconclusive = no clear call, values can overlap the other calls; inactive = mostly above about 0.92. The list shows a part of the results.
Test: chemical genetic growth profiling, strain panel (AID 1159580);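 note: tested at 20 µM; growth read once vehicle control cultures reached saturation at 30 °C; 1 = growth at the plate median or of vehicle wells; lower values mean less growth of the strain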
Settings: growth OD

Measured: normalized growth

C[C@@H](CO)NC(=O)C1C=C2c3cccc4[nH]cc(c34)C[C@H]2N(C)C1 (some centres not stated)
inactive: S. cerevisiae deletion strains, locus YJR075W, strain HOC1, active compounds read low 1.03 | S. cerevisiae deletion strains, locus YKL009W, strain mrt4, active compounds read low 0.976 | S. cerevisiae deletion strains, locus YKL068W, active compounds read low 0.993 | S. cerevisiae deletion strains, locus YKL085W, strain MDH1 (second series), active compounds read low 0.982 | S. cerevisiae deletion strains, locus YKL085W, strain MDH1, active compounds read low 0.982 | S. cerevisiae deletion strains, locus YKL160W, strain elf1, active compounds read low 1.04 | S. cerevisiae deletion strains, locus YKL190W, strain CNB1, active compounds read low 1.01 | S. cerevisiae deletion strains, locus YKR001C, strain vps1, active compounds read low 0.997 | S. cerevisiae deletion strains, locus YKR026C, strain gcn3, active compounds read low 1.01 | S. cerevisiae deletion strains, locus YKR091W, strain srl3, active compounds read low 1.01 | S. cerevisiae deletion strains, locus YLL001W, strain dnm1, active compounds read low 1.04 | S. cerevisiae deletion strains, locus YLL026W, active compounds read low 1.03 | S. cerevisiae deletion strains, locus YLL041C, strain sdh2, active compounds read low 1.01 | S. cerevisiae deletion strains, locus YLR027C, strain aat2, active compounds read low 1.03 | S. cerevisiae deletion strains, locus YLR039C, strain RIC1, active compounds read low 1.02 | S. cerevisiae deletion strains, locus YLR058C, strain SHM2, active compounds read low 1 | S. cerevisiae deletion strains, locus YLR102C, strain apc9, active compounds read low 0.993 | S. cerevisiae deletion strains, locus YLR113W, strain HOG1, active compounds read low 1.07 | S. cerevisiae deletion strains, locus YLR221C, strain rsa3, active compounds read low 0.97 | S. cerevisiae deletion strains, locus YLR258W, strain gsy2, active compounds read low 1.01 | S. cerevisiae deletion strains, locus YLR262C, strain YPT6 (second series), active compounds read low 1.04 | S. cerevisiae deletion strains, locus YLR262C, strain YPT6, active compounds read low 1.05 | S. cerevisiae deletion strains, locus YLR268W, strain sec22, active compounds read low 1.02 | S. cerevisiae deletion strains, locus YLR320W, strain mms22, active compounds read low 1 | S. cerevisiae deletion strains, locus YLR330W, strain CHS5, active compounds read low 0.994 | S. cerevisiae deletion strains, locus YLR342W, strain FKS1 (second series), active compounds read low 0.973 | S. cerevisiae deletion strains, locus YLR342W, strain FKS1, active compounds read low 1.03 | S. cerevisiae deletion strains, locus YLR357W, strain rsc2, active compounds read low 1 | S. cerevisiae deletion strains, locus YLR370C, strain arc18, active compounds read low 1.02 | S. cerevisiae deletion strains, locus YLR371W, strain rom2, active compounds read low 0.993 | S. cerevisiae deletion strains, locus YLR384C, strain iki3, active compounds read low 0.998 | S. cerevisiae deletion strains, locus YLR418C, strain cdc73, active compounds read low 1.02 | S. cerevisiae deletion strains, locus YML016C, strain PPZ1, active compounds read low 0.991 | S. cerevisiae deletion strains, locus YML032C, strain rad52, active compounds read low 0.981 | S. cerevisiae deletion strains, locus YML120C, strain ndi1, active compounds read low 1.04 | S. cerevisiae deletion strains, locus YML124C, strain tub3, active compounds read low 0.992 | S. cerevisiae deletion strains, locus YMR058W, strain fet3, active compounds read low 1.03 | S. cerevisiae deletion strains, locus YMR078C, strain ctf18, active compounds read low 0.985 | S. cerevisiae deletion strains, locus YMR125W, strain sto1, active compounds read low 1.01 | S. cerevisiae deletion strains, locus YMR129W, active compounds read low 1.01 | S. cerevisiae deletion strains, locus YMR205C, strain PFK2, active compounds read low 1.04 | S. cerevisiae deletion strains, locus YMR223W, strain ubp8, active compounds read low 0.988 | S. cerevisiae deletion strains, locus YMR231W, strain pep5, active compounds read low 1 | S. cerevisiae deletion strains, locus YMR263W, strain SAP30, active compounds read low 1.04 | S. cerevisiae deletion strains, locus YMR307W, strain GAS1, active compounds read low 0.96 | S. cerevisiae deletion strains, locus YNL067W, strain RPL9B, active compounds read low 1.05 | S. cerevisiae deletion strains, locus YNL071W, strain lat1, active compounds read low 1 | S. cerevisiae deletion strains, locus YNL128W, strain TEP1, active compounds read low 1.03 | S. cerevisiae deletion strains, locus YNL153C, strain GIM3, active compounds read low 1.01 | S. cerevisiae deletion strains, locus YNL183C, strain NPR1, active compounds read low 0.994 | S. cerevisiae deletion strains, locus YNL209W, strain ssb2, active compounds read low 1 | S. cerevisiae deletion strains, locus YNL233W, strain BNI4, active compounds read low 1.01 | S. cerevisiae deletion strains, locus YNL248C, strain rpa49, active compounds read low 0.991 | S. cerevisiae deletion strains, locus YNL250W, strain rad50, active compounds read low 1.01 | S. cerevisiae deletion strains, locus YNL271C, strain bni1, active compounds read low 1 | S. cerevisiae deletion strains, locus YNL298W, strain CLA4, active compounds read low 0.992 | S. cerevisiae deletion strains, locus YNL307C, strain MCK1, active compounds read low 0.985 | S. cerevisiae deletion strains, locus YNL322C, strain KRE1 (second series), active compounds read low 1.02 | S. cerevisiae deletion strains, locus YNL322C, strain KRE1, active compounds read low 1.01 | S. cerevisiae deletion strains, locus YNR049C, strain mso1, active compounds read low 1.01 | S. cerevisiae deletion strains, locus YNR052C, strain pop2, active compounds read low 0.984 | S. cerevisiae deletion strains, locus YOL006C, strain TOP1, active compounds read low 1.09 | S. cerevisiae deletion strains, locus YOL012C, strain htz1 0.782 | S. cerevisiae deletion strains, locus YOL147C, strain pex11, active compounds read low 0.996 | S. cerevisiae deletion strains, locus YOR001W, strain rrp6, active compounds read low 1.02 | S. cerevisiae deletion strains, locus YOR061W, strain CKA2, active compounds read low 1 | S. cerevisiae deletion strains, locus YOR069W, strain VPS5, active compounds read low 0.992 | S. cerevisiae deletion strains, locus YOR070C, strain gyp1, active compounds read low 1 | S. cerevisiae deletion strains, locus YOR080W, strain dia2, active compounds read low 1.02 | S. cerevisiae deletion strains, locus YOR083W, strain WHI5, active compounds read low 1.02 | S. cerevisiae deletion strains, locus YOR106W, strain vam3, active compounds read low 1.05 | S. cerevisiae deletion strains, locus YOR136W, strain idh2, active compounds read low 0.988 | S. cerevisiae deletion strains, locus YOR144C, strain elg1, active compounds read low 0.989 | S. cerevisiae deletion strains, locus YOR184W, strain ser1, active compounds read low 1 | S. cerevisiae deletion strains, locus YOR231W, strain MKK1, active compounds read low 1.04 | S. cerevisiae deletion strains, locus YOR265W, strain rbl2, active compounds read low 1.01 | S. cerevisiae deletion strains, locus YOR270C, strain vph1, active compounds read low 1 | S. cerevisiae deletion strains, locus YOR290C, strain snf2, active compounds read low 0.969 | S. cerevisiae deletion strains, locus YOR316C, strain cot1, active compounds read low 0.988 | S. cerevisiae deletion strains, locus YPL051W, strain arl3, active compounds read low 1.01 | S. cerevisiae deletion strains, locus YPL055C, strain LGE1, active compounds read low 1.07 | S. cerevisiae deletion strains, locus YPL078C, strain atp4, active compounds read low 1.06 | S. cerevisiae deletion strains, locus YPL106C, strain sse1, active compounds read low 1.04 | S. cerevisiae deletion strains, locus YPL240C, strain hsp82, active compounds read low 1.01 | S. cerevisiae deletion strains, locus YPL241C, strain CIN2, active compounds read low 1 | S. cerevisiae deletion strains, locus YPL256C, strain CLN2, active compounds read low 1.04 | S. cerevisiae deletion strains, locus YPR119W, strain clb2, active compounds read low 1 | S. cerevisiae deletion strains, locus YPR141C, strain kar3, active compounds read low 0.993 | S. cerevisiae deletion strains, locus YPR163C, strain tif3, active compounds read low 0.994 | S. cerevisiae deletion strains, locus YPR167C, strain met16, active compounds read low 0.995 | S. cerevisiae deletion strains, strain wtn01, active compounds read low 0.999 | S. cerevisiae strains, strain wild type, active compounds read low 1.03

Reference: PubChem BioAssay AID1159580 (chemical genetic matrix, 2015)
